The source made the active and inactive calls. The calls were made as follows: active = hit-call score of the fitted dose curve at least 0.9, where 1 is the maximum; inactive = score below 0.9.
Assays:
[1] = read-out: Collagen III, COL3A1 (gene 1281); experiment: BSK_hDFCGF_CollagenIII: BioMAP Diversity Plus: hDFCGF Assay for Collagen III Biomarker Activity (AID 2283056); conditions: primary human foreskin fibroblasts; actives raise or lower the signal
Outline: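 Cells: human foreskin fibroblasts, primary. Dosing followed by 24 h incubation, then ELISA for collagen III. Both increases and decreases scored relative to DMSO.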

[2] = read-out: Epidermal growth factor receptor (EGFR), EGFR (gene 1956); experiment: BSK_hDFCGF_EGFR: BioMAP Diversity Plus: hDFCGF Assay for Epidermal growth factor receptor (EGFR) Biomarker Activity (AID 2283057); conditions: primary human foreskin fibroblasts; actives raise or lower the signal
Outline: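 EGFR levels by ELISA in human dermal fibroblast cultures, 24 h post-treatment, fitted bidirectionally versus DMSO. Parallel wells stained with sulforhodamine B to detect overt cytotoxicity.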

[3] = BSK_hDFCGF_Proliferation: Cell Proliferation Assessment in the BioMAP Diversity Plus: hDFCGF Assay (AID 2283059); conditions: primary human foreskin fibroblasts;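 also: curves fitted for both rise and fall of signal versus DMSO baseline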
Outline: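 Total protein read at 560 nm after 0.1% SRB staining of TCA-fixed human skin fibroblasts, […]. Activity is fitted in both directions relative to DMSO as baseline.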

[4] = read-out: Macrophage colony-stimulating factor (MCSF), CSF1 (gene 1435); experiment: BSK_hDFCGF_MCSF: BioMAP Diversity Plus: hDFCGF Assay for Macrophage colony-stimulating factor (MCSF) Biomarker Activity (AID 2283060); conditions: primary human foreskin fibroblasts; actives raise or lower the signal
Outline: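 M-CSF levels, determined by ELISA, are taken at 24 h after dosing human skin fibroblasts. Responses in either direction are fitted with DMSO serving as the baseline.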

[5] = BSK_hDFCGF_SRB: Viability Assessment in the BioMAP Diversity Plus: hDFCGF Assay (AID 2283061); conditions: primary human foreskin fibroblasts;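 also: cells exposed to compound for 24 h before the read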
Outline: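 Cells were dosed with test chemical, cultured 24 h, fixed with 10% TCA, then stained with 0.1% SRB and read at 560 nm. The fibroblasts were human foreskin primary cells, and DMSO served as baseline.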

[6] = read-out: TIMP metallopeptidase inhibitor 1 (TIMP1), TIMP1 (gene 7076); experiment: BSK_hDFCGF_TIMP1: BioMAP Diversity Plus: hDFCGF Assay for TIMP metallopeptidase inhibitor 1 (TIMP1) Biomarker Activity (AID 2283062); conditions: primary human foreskin fibroblasts; actives raise or lower the signal
Outline: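 Fibroblasts from human foreskin are treated with test chemical and harvested at 24 h. TIMP-1 is quantified by ELISA, and gain or loss of signal is scored against DMSO.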

[7] = read-out: Monokine induced gamma interferon (MIG), CXCL9 (gene 4283); experiment: BSK_hDFCGF_MIG: BioMAP Diversity Plus: hDFCGF Assay for Monokine induced gamma interferon (MIG) Biomarker Activity (AID 2283063); conditions: primary human foreskin fibroblasts; actives raise or lower the signal
Outline: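 MIG signal, determined by ELISA, reflects 24 h chemical exposure of human skin primary fibroblasts. DMSO serves as negative control and baseline.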

[8] = read-out: Matrix Metallopeptidase 1 (MMP1), MMP1 (gene 4312); experiment: BSK_hDFCGF_MMP1: BioMAP Diversity Plus: hDFCGF Assay for Matrix Metallopeptidase 1 (MMP1) Biomarker Activity (AID 2283064); conditions: primary human foreskin fibroblasts; actives raise or lower the signal
Outline: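 Human foreskin fibroblasts exposed to chemical for 24 h; MMP1 detected by ELISA, with DMSO as baseline for bidirectional fitting.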

[9] = read-out: Vascular cell adhesion molecule 1 (VCAM1), VCAM1 (gene 7412); experiment: BSK_hDFCGF_VCAM1: BioMAP Diversity Plus: hDFCGF Assay for Vascular cell adhesion molecule 1 (VCAM1) Biomarker Activity (AID 2283065); conditions: primary human foreskin fibroblasts; actives raise or lower the signal
Outline: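 Cells are dosed, cultured for 24 h, then VCAM-1 is quantified by ELISA; signal increases and decreases are both fitted relative to DMSO.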

[10] = read-out: Plasminogen activator inhibitor-1 (PAI1), SERPINE1 (gene 5054); experiment: BSK_hDFCGF_PAI1: BioMAP Diversity Plus: hDFCGF Assay for Plasminogen activator inhibitor-1 (PAI1) Biomarker Activity (AID 2283066); conditions: primary human foreskin fibroblasts; actives raise or lower the signal
Outline: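 PAI-1 levels in human dermal foreskin fibroblasts were quantified by ELISA 24 h after dosing, with gain or loss analysed against DMSO. Overt cytotoxicity was checked by sulforhodamine B total-protein staining in parallel cultures.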

[11] = read-out: Intercellular Adhesion Molecule 1 (ICAM1), ICAM1 (gene 3383); experiment: BSK_KF3CT_ICAM1: BioMAP Diversity Plus: KF3CT Assay for Intercellular Adhesion Molecule 1 (ICAM1) Biomarker Activity (AID 2283067); conditions: primary human keratinocytes with fibroblasts; actives raise or lower the signal
Outline: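 Dose the keratinocyte/fibroblast co-culture, wait 24 h, measure ICAM-1 by ELISA, then fit increases or decreases against DMSO. Cytotoxicity is checked in parallel cultures by SRB total-protein staining.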

[12] = read-out: Interferon-gamma inducible Protein 10 (IP10), CXCL10 (gene 3627); experiment: BSK_KF3CT_IP10: BioMAP Diversity Plus: KF3CT Assay for Interferon-gamma inducible Protein 10 (IP10) Biomarker Activity (AID 2283068); conditions: primary human keratinocytes with fibroblasts; actives raise or lower the signal
Outline: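 Human keratinocyte plus foreskin fibroblast primary co-culture exposed to test chemical for 24 h; IP-10 measured by ELISA. Concentration-response fitted bidirectionally against DMSO control as baseline.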

[13] = BSK_KF3CT_SRB: Viability Assessment in the BioMAP Diversity Plus: KF3CT Assay (AID 2283069); conditions: primary human keratinocytes with fibroblasts;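 also: fitted for both signal gain and loss against DMSO baseline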
Outline: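 Overt cytotoxicity is assessed as total protein by sulforhodamine B staining in parallel human skin co-cultures at 24 h after dosing. DMSO serves as negative control and baseline.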

[14] = read-out: Interleukin-1 alpha (IL1a), IL1A (gene 3552); experiment: BSK_KF3CT_IL1a: BioMAP Diversity Plus: KF3CT Assay for Interleukin-1 alpha (IL1a) Biomarker Activity (AID 2283070); conditions: primary human keratinocytes with fibroblasts; actives raise or lower the signal
Outline: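 Readout is IL-1a level by ELISA, compared bidirectionally with DMSO as baseline. Cells: human keratinocytes co-cultured with foreskin fibroblasts, harvested 24 h post-dose.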

[15] = read-out: TIMP metallopeptidase inhibitor 2 (TIMP2), TIMP2 (gene 7077); experiment: BSK_KF3CT_TIMP2: BioMAP Diversity Plus: KF3CT Assay for TIMP metallopeptidase inhibitor 2 (TIMP2) Biomarker Activity (AID 2283071); conditions: primary human keratinocytes with fibroblasts; actives raise or lower the signal
Outline: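 TIMP-2 measured by ELISA at 24 h in human keratinocyte/fibroblast primary co-cultures exposed to chemicals. Both increases and decreases were fitted against DMSO. Parallel cultures were stained with SRB for total protein as an overt-cytotoxicity check.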

[16] = read-out: Transforming growth factor beta 1 (TGFb1), TGFB1 (gene 7040); experiment: BSK_KF3CT_TGFb1: BioMAP Diversity Plus: KF3CT Assay for Transforming growth factor beta 1 (TGFb1) Biomarker Activity (AID 2283072); conditions: primary human keratinocytes with fibroblasts; actives raise or lower the signal
Outline: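 ELISA quantifies TGF-b1 at 24 h post-dose in a primary human skin co-culture of keratinocytes and fibroblasts, with gain or loss judged against DMSO. Parallel SRB total-protein staining flags overt cytotoxicity.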

[17] = read-out: Matrix Metallopeptidase 9 (MMP9), MMP9 (gene 4318); experiment: BSK_KF3CT_MMP9: BioMAP Diversity Plus: KF3CT Assay for Matrix Metallopeptidase 9 (MMP9) Biomarker Activity (AID 2283074); conditions: primary human keratinocytes with fibroblasts; actives raise or lower the signal
Outline: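 Values come from bidirectional fitting relative to DMSO of MMP-9 levels, which were measured by ELISA. Measurements were taken 24 h after chemical dosing of a keratinocyte and foreskin fibroblast co-culture.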

CD40, CD40 (gene 958) = experiment: BSK_LPS_CD40: BioMAP Diversity Plus: LPS Assay for CD40 Biomarker Activity (AID 2283076); conditions: primary human HUVEC with PBMC; actives raise or lower the signal
Outline: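 CD40 signal, measured by ELISA, is fitted in both directions relative to DMSO vehicle. The system is an LPS-driven human vascular primary co-culture of endothelial cells and PBMC, sampled 24 h after compound addition.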

[18] = read-out: E-selectin (Homo sapiens) (UniProt P16581); experiment: BSK_LPS_Eselectin: BioMAP Diversity Plus: LPS Assay for Eselectin Biomarker Activity (AID 2283077); conditions: primary human HUVEC with PBMC; actives raise or lower the signal
Outline: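 Signal of E-selectin, detected by ELISA, served as the endpoint; cells were umbilical vein endothelium with PBMC, read 24 h after treatment. DMSO defined baseline, and both increases and decreases were fitted.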

[19] = read-out: Interleukin-8 (IL8), CXCL8 (gene 3576); experiment: BSK_LPS_IL8: BioMAP Diversity Plus: LPS Assay for Interleukin-8 (IL8) Biomarker Activity (AID 2283078); conditions: primary human HUVEC with PBMC; actives raise or lower the signal
Outline: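 Endothelial cells and PBMC from human donors are co-cultured, treated with chemicals and LPS, then assayed for IL-8 by ELISA after 24 h. Parallel SRB staining (0.1% SRB after 10% TCA fixation, 560 nm) flags cytotoxicity.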

Measured: outcome

Chain of E-selectin (Homo sapiens) (P16581 whole entry, looked up): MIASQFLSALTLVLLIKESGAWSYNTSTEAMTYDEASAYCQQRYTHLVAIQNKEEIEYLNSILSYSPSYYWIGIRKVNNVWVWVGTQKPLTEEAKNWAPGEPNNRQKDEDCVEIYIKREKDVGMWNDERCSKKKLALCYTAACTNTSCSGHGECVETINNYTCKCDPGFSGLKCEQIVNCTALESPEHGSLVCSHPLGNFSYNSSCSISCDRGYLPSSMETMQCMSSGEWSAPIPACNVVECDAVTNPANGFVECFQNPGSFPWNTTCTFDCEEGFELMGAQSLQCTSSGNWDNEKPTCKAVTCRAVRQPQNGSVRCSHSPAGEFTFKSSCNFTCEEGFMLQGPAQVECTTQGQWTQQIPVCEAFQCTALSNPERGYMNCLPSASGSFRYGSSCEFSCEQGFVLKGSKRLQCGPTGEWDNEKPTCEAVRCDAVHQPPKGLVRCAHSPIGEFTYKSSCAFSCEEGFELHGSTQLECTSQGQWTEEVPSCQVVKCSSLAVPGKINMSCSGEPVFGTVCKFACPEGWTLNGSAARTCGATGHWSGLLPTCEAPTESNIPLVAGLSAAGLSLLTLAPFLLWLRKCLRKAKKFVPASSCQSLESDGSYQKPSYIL

S=C(NC1CCCCC1)NC1CCCCC1
inactive: [1] | [2] | [3] | [4] | [5] | [6] | [7] | [8] | [9] | [10] | [11] | [12] | [13] | [14] | [15] | [16] | [17] | CD40, CD40 (gene 958) | [18] | [19]

CCO[Si](C)(OCC)OCC
inactive: [1] | [2] | [3] | [4] | [5] | [6] | [7] | [8] | [9] | [10] | [11] | [12] | [13] | [14] | [15] | [17] | CD40, CD40 (gene 958) | [18] | [19]
